Laboratory results as given in PubChem BioAssay AID889 (National Center for Advancing Translational Sciences (NCATS), 2007).
In all, about 75,000 compounds went through this assay and about 15 (0.02%) were called active. Another 3% or so got no clear call; they are omitted. The sample as a whole holds a higher share of actives than the screen did. A number with no mark means an inactive call. Calls come from the whole dose curve; as a rule, active = well fitted inhibition curve with a large enough effect in the main read-out, with a control signal flat (not every such curve was filed as active); inconclusive = small, poorly fitted or top-dose-only effect, or a change in a side signal; inactive = flat fitted curve, though single readings scatter.

Biological target: Caspase-7 (Homo sapiens) (UniProt P55210)
Assay: qHTS Assay for Allosteric/Competitive Inhibitors of Caspase-7; note: % of control where 0% means no effect
Details: recombinant caspase-7, Ac-DEVD-AFC fluorescence rate; series mostly up to 57.5 µM; activity change, negative = inhibition: at the top concentration
Source text: NIH Molecular Libraries Screening Centers Network [MLSCN]
NIH Chemical Genomics Center [NCGC]
PI Name: Dr. James Wells,
Dr. Enrique Perez-Paya, Dr.Janice Williams, Dr. Dennis Wolan, a person
The caspases (Cysteine Aspartyl Protease) comprise a related family of 14 dimeric proteases that are critical mediators of apoptosis (programmed cell death) and inflammation. The caspases represent an important class of drug targets for stroke, ischemia, cancer and inflammatory diseases. […] One goal of this project was to identify compounds that act as allosteric inhibitors via stabilizing the procaspase form of the enzyme. Previous work in Well's laboratory has shown that such allosteric inhibitors can be identified and these act by binding at the dimer interface of enzyme (Hardy, Lam et al., 2004).
The biochemical assay was configured using purified caspase 7 at a high enzyme concentration to promote formation of the homodimers and thus facilitate the identification of allosteric inhibitors. The overall goal was to identify reversible inhibitors with better drug-like properties than the currently available set of aspartyl-containing peptidomimetics that covalently bind the active site. Caspase 7 was assayed using the profluorescent substrate Ac-DEVD-AFC. After initiation of the assay with substrate the plates were rapidly read using an automated robotic system (Kalypsys, Inc.) to maintain consistent timing. A kinetic mode of detection was used where the initial rate was collected (estimated final product formation was ~10%). Compounds were screened as a concentration-titration series that ranged from 57 uM to 0.7 nM. Below is the protocol used for caspase 7.
NCGC Assay Protocol Summary:
Caspase 7 was prepared in buffer (50 mM HEPES pH 7.5, 50 mM KCl, 200 mM NaCl, 10 mM DTT, 0.1% CHAPS) at a concentration of 66.6 nM and 3 uL was dispensed to all wells using black solid Kalypsys 1536-well plates. 20 nL of DMSO containing compounds was added using a pin-tool (Kalypsys Inc.) to columns 5-48. Then 20 nL of DMSO solution from a control plate was added to columns 1-4. Controls were: Column 1, 16 point titration with each concentration in duplicate (1:1 dilutions in DMSO; final starting concentration was 57 uM) of the caspase 7 inhibitor Ac-DEVD-CHO (Alexis Biochemicals); Column 2, a 16 point titration with each concentration in duplicate of the free AFC fluorophore prepared in DMSO (Alexis Biochemicals), final starting was 40 uM; Column 3 neutral (DMSO only) control; Column 4: DMSO alone, to serve as a negative control (no substrate was added). Then 1 uL of 20 uM the substrate Ac-DEVD-AFC (Alexis Biochemicals) prepared in the same buffer was dispensed to all wells except columns 2 and 4 and the plates were immediately transferred (< 1 min) to the Viewlux. The plates were then exposed using 405 nm excitation/520 nm emission filters for 4 sec and read at 20 sec intervals for 3 min. Final enzyme concentration was 50 nM and the final substrate concentration was 5 uM.
Concentration-response curves were fitted to the data calculated from slope of the linear regression of fluorescent intensity versus time (the rate). The concentration-effect curves were then classified based on curve quality (r2), response magnitude and degree of measured activity. […] Inconclusive compounds had appreciable concentration-dependent effects on both the measured rate and the interpolated basal fluorescence intensity at the start of the reaction but where the basal fluorescent intensity was marginal (e.g. < 10-fold). Inconclusive compounds also encompass highly fluorescent compounds (>100-fold increases in fluorescent intensities values relative to controls) where artificial concentration-dependent decreases in the rate occurred at high compound concentrations due to fluorescent interferences.
Keywords: Caspase 7, proteases, profluorescent, MLSMR, MLSCN, NIH Roadmap, qHTS, NCGC

Sequence of Caspase-7 (Homo sapiens) (P55210 24-198 limits assumed): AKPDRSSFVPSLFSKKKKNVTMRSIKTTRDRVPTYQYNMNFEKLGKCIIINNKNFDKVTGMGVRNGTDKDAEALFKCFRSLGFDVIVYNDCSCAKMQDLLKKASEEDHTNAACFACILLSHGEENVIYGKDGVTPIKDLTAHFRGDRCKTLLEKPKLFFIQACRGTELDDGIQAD
Sequence of Caspase-7 (Homo sapiens) (P55210 207-303 limits assumed): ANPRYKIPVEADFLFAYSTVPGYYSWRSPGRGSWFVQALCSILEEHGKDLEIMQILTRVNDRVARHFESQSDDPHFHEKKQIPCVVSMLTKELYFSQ

Compound | activity change, negative = inhibition
CCC1=C(OC(=O)N(CC)CC)N2C(=O)OC(=NCCc3c[nH]c4ccccc34)[C@]2(C)[C@H]2C1=CC[C@H]1C(=O)N(CC)C(=O)[C@H]12 | -2.47%
CCNC(=O)CCc1nc(-c2ccc(C(C)(C)C)cc2)no1 | -1.09%
COc1c(C(C)C)oc2cc3oc(=O)ccc3cc12 | -1.38%
CCc1ccc(CCC(=O)Nc2ccc(S(N)(=O)=O)cc2)o1 | 0.82%
Cc1c(NC(=O)Nc2ccccc2Cl)sc(=S)n1C | -4.46%
COc1ccc(CC(=O)Nc2nc3n(n2)C(c2ccccc2)CC(=O)N3)cc1OC (configuration not stated) | 0.956%
COc1ccc(OC)c2[nH]c(=O)c(CCNC(=O)C(C)(C)C)cc12 | -0.648%
COc1ccc(C2CC(=O)c3c(O)cc(OC4OC(COC5OC(C)C(O)C(O)C5O)C(O)C(O)C4O)cc3O2)cc1O (configuration not stated) | 0.477%
O=C(Nc1nsc(-c2ccccc2)n1)c1ccncc1 | 0.285%
CN1CCCC1CCO[C@@](C)(c1ccccc1)c1ccc(Cl)cc1 (some centres not stated) | -1.39%
COc1ccccc1N1CCN(C[C@@H]2CN3C(=O)N(C)c4ccccc4C3=N2)CC1 | 1.97%
O=C(O)C(O)[C@@](O)(Cc1ccc(O)cc1)C(=O)O (some centres not stated) | 0.744%
CCC(CCC(C)C1CCC2C3CC=C4CC(O)CC[C@@]4(C)C3CC[C@@]12C)C(C)C (some centres not stated) | 0.256%
CCC(C)(C)n1nnnc1C(c1cccs1)N1CCN(Cc2ccccc2)CC1 (configuration not stated) | -8.5%
CCOc1cc(C(=S)N2CCOCC2)ccc1O | -0.0185%
COc1ccc(-c2cc(C(=O)NC(C(=O)O)C(C)C)c(C)o2)cc1OC (configuration not stated) | 0.0406%
CCCOc1ccc2c3c(c(=O)oc2c1OCCC)CCC3 | -4.43%
C[C@@H]1O[C@@H](OC[C@H]2O[C@@H](Oc3c(-c4cccc(O)c4O)oc4cc(O)cc(O)c4c3=O)[C@H](O)[C@@H](O)[C@@H]2O)[C@H](O)[C@H](O)[C@H]1O | -1.32%
CCOC(=O)C1CCCN(C(=O)c2ccc(CS(=O)(=O)c3ccc(Br)cc3)o2)C1 (configuration not stated) | -1.53%
COc1ccc(CCN=C2SCC(=O)N2C)cc1OC | -1.75%
CNc1ncnc2ccc(-c3cccc(NS(C)(=O)=O)c3)cc12 | 1.83%
Nc1nc2nc(Cl)[nH]c2c(=O)[nH]1 | 1.16%
Clc1ccc(C2[C@H]3CN(CC4CCCCC4)[C@H](c4ccccc4)C34CC2(c2cccnc2)C4)cn1 (some centres not stated) | -2.48%
Cc1ccccc1Nc1nnc(C)c(=O)[nH]1 | -0.782%
CCC(Oc1ccccc1)C(=O)NCc1cccnc1 (configuration not stated) | -0.0605%
COc1ccc(-c2nc3cnc(OC)nc3n(Cc3ccc(F)cc3)c2=O)cc1 | -10.3%

Compound | activity change, negative = inhibition
CN1CC(=O)N=C1N | 2.7%
CC(C)(O)CCC(O)[C@@](C)(O)C1CC[C@]2(O)C3=CC(=O)C4CC(O)C(O)C[C@]4(C)C3CC[C@]12C (some centres not stated) | 2.51%
O=C(CSc1nc2ccccc2o1)N1CCN(c2ccccc2)CC1 | -0.235%
COC1[C@H](OC(N)=O)C(O)[C@H](Oc2ccc3c(O)c(NC(=O)c4ccc(O)c(CC=C(C)C)c4)c(=O)oc3c2C)OC1(C)C (some centres not stated) | -0.537%
CC1(C)OC2CC(=O)OC[C@@]23C1CC(=O)[C@]1(C)C3CC[C@@]2(C)C(c3ccoc3)OC(=O)C3O[C@@]321 (some centres not stated) | -1.5%
CC(C)N(CCNC(=O)c1ccc(-n2c(=O)c(=O)[nH]c3ccccc32)cc1)C(C)C | 1.72%
CC(=O)OCC(=O)C1CCC2C3CCC4=CC(=O)CC[C@@]4(C)C3CC[C@]12C (some centres not stated) | -2.96%
O=C(Nc1cccc(Cl)c1)OCc1ccccn1 | 1.86%
Cc1ccc2nc(S(=O)(=O)O)[nH]c2c1 | -1.75%
CC(=O)OC(C(=O)NC1CCCCC1)c1ccccc1 (configuration not stated) | 0.612%
COC(=O)c1ccc(C23CC4(C2)[C@H](CN(Cc2cccnc2)[C@@H]4c2ccccc2)C3c2ccc(Cl)nc2)cc1 (some centres not stated) | -1.86%
O=C(Oc1cc(OC(=O)c2ccccc2)c2c(c1)OC(c1ccc(OC(=O)c3ccccc3)c(OC(=O)c3ccccc3)c1)[C@@H](OC(=O)c1ccccc1)C2)c1ccccc1 (some centres not stated) | 1.49%
Cc1cnc(C(=O)OCC(=O)Nc2ccc(Cl)cc2Cl)cn1 | 0.963%
COc1c2c(cc3occ(-c4ccc5c(c4)OCO5)c(=O)c13)OC(C)(C)C=C2 | -5.41%
N#CCC(=O)NC(=O)NCC1CC1 | -1.24%
Cc1cc(NC(=O)CCC(=O)N(c2cccc(F)c2)C(C(=O)NC2CCCC2)c2ccncc2)no1 (configuration not stated) | 0.523%
OCCCNCc1ccccn1 | 0.29% [at 11.5 µM]
COC(=O)[C@@H]1C[C@@]2(O)[C@H](O)[C@H](O)[C@H](O)C[C@H]2N1CC1CCCCC1 | -0.73%
O=C(O)CC(C(=O)O)C(CC(=O)O)C(=O)O (configuration not stated) | 0.506%
COC(=O)[C@@H]1C[C@@]2(O)[C@H](O)[C@H](O)[C@H](O)C[C@H]2N1Cc1ccc(C)s1 | -0.351%
CN(C)CCCCNC(=O)c1ccc(Cc2nc3ccccc3[nH]2)cc1 | -0.141%
Cc1cccc(NC(=O)CSc2nnc(CCCCCNC(=O)OC(C)(C)C)o2)c1C | -0.868%
Cn1c(N)c(C(=O)COC(=O)c2cc(C(F)(F)F)nc3c(C(F)(F)F)cccc23)c(=O)n(C)c1=O | 1.07%
O=C(c1cccnc1NCc1ccccc1)N1CCOCC1 | -1.76%
CC(=O)Nc1ccc(NC(=O)CN2CCCC(C)C2)c(Cl)c1 (configuration not stated) | -0.338%
O=C(CC1CCCCC1)Nc1c2c(nn1-c1ccc(F)cc1)CS(=O)(=O)C2 | -1.72%
